In publication PMC10163288:
Not all results are given here. The hit rate among all sequences tested is not known here. Unmarked numbers belong to inactive results.

B1: il2ra_site2_2erj_normal_mot_HHH_b1_08185_000000063_0001_41_55_H_._HHH_b1_04971_af2_0001_0000600015_0000001_0 (protein)
chain: SSSSSDSAEEALELAKEAYEKGDRSEVELILRYLELSLEDANDPRVEEAYELVEELLEELSSSSS
B2: il2ra_site2_3nfp_normal_mot_HHH_b1_01086_000000225_0001_20_36_H_._HHH_b2_03611_0001_0000300035_0000001_0 (protein)
chain: SSSSSEAEEELERLLRELEELLKRDPEEAHRLSARALNLAYEARDFEIFARLADISFALASSSSS
B3: il2ra_site1_3nfp_sap_16_mot_5dea99290cf7e133ebc5b763b21a7a39_0001_000000141_0001_34_49_H_._ems_3hC_617_0002_0001_0000300017_0000001_0_0001 (protein)
chain: NDKIAERLVRQAVEQNSPRILKKILEDLERVLGDPEEARERLRELLELVLGDPEEVERLLELAEE
B4: il2ra_site1_3nfp_sap_8_mot_93ec910cbd4ebb8dd092c1ac1e61ab37_0001_1_af2_000000101_0001_16_31_H_._22fa1065b69cf192845a0250a7ccff51_0001_1_0001_0000400021_0000001_ … (protein)
chain: SSSSDSVEWLQEMIERAFENNDRRQLRVLIKILEKAAEQFGDPEVEKLLEEAERLLEELNSSSSS
B5: il2ra_site1_3nfp_normal_mot_HHH_b2_04366_af2_000000103_0001_1_19_H_._d3e5e791db42274430e6ef9f54efc4f5_0001_af2_0001_0000100007_0000001_0_af2pred_0001_af2pred_sw … (protein)
chain: SAKEISELLREAARKDPEVSELLWEALRLFVKNEEEALRLLEELLKELGDPLVEEVLRLLEELAK
B6: il2ra_site1_1z92_sap_8_mot_a31c9f16200a66e5ad31ddff700483a3_0001_1_000000069_0001_19_32_H_._HHH_b1_03395_0001_0000300021_0000001_0_0001_af2pred_0001_af2pred_1 (protein)
chain: PEELAEEARELLENGNPEEARKVLEKLAKELGTEEAFKLDLERAERFTGNPEVALKALIAALARH
B7: il2ra_site2_2erj_normal_mot_HHH_b1_06697_000000025_0001_41_54_H_._HHH_b2_03722_0001_0000300007_0000001_0_af2pred_0001_1_af2pred_swapped (protein)
chain: SSSSSDKEEVEERVREILEEAEQVRDPREALKILEKADRLASENNNEEALELIHEVLQRLSSSSS
B8: il2ra_site2_3nfp_sap_15_mot_HHH_b1_07089_af2_000000257_0001_1_17_H_._51cc31007119fa75359d0ea3f4aa2c22_0001_1_0001_0000100009_0000001_0_0001 (protein)
chain: SSSSSAAEDSVHVLKRELEELGDRESIEELERLLEEIKEHNDPRLLLELYALLLRLYEESSSSSS
B9: il2ra_site1_1z92_sap_21_mot_35b94aac26684153dbcc4bf06a514b74_0001_1_000000068_0001_35_49_H_._HEEHE_2006_af2_0001_0000400023_0000001_0_0001_af2pred_0001_af2pred (protein)
chain: SSSSDEEEAAEEIVREVVEKLGLSEEDREALERDAEQSLRRGISERSVKQALEKAAKRERSSSSS
B10: il2ra_site1_1z92_sap_11_mot_HHH_b2_00249_af2_000000052_0001_39_52_H_._HHH_b2_00616_af2_0001_0000400013_0000001_1_0001_af2pred_0001_af2pred (protein)
chain: SSSSSEKRKEALELFEEANELFKRGNDEEAQELLRRALELAEEAGNRVLARAIEQALEDAESSSS
B11: il2ra_site2_2erj_sap_22_mot_HHH_b2_08130_000000073_0001_1_17_H_._HHH_b1_02674_0001_0000300003_0000001_0_0001 (protein)
chain: SSSSDVEELLEEIEELLRRGDREEAERLLHEAAELAFERNDFELFTEVVEVAHEIDRLRVSSSSS
B12: il2ra_site2_3nfp_normal_mot_HHH_b1_01086_000000225_0001_20_36_H_._HHH_b1_01202_0001_0000300006_0000001_0_af2pred_0001_af2pred_swapped (protein)
chain: SSSSDHERFALRAALLEIEVAIEAGDEKKVEKLIERLEILIKRLNDEEMEELLRKLKEELSSSSS
B13: il2ra_site2_3nfp_normal_mot_HHH_b1_00660_af2_000000090_0001_40_57_H_._HHH_b1_07775_af2_0001_0000100002_0000001_1 (protein)
chain: SSSSDEELEEEVEKLLEEAKKIEDKFEAFALVLRAREIAERLGDEELKQLVARVALEIYESSSSS
B14: il2ra_site1_3nfp_normal_mot_eb5a5eebac1e5153f932cc6c3f4b2787_0001_af2_000000065_0001_18_33_H_._31bff7180b20e3ed47766ceefd9934be_0001_af2_0001_0000200025_0000001 … (protein)
chain: DEEKELAELIAEAVEKNDPELLEEVVQELLKKLGDPKEASRLFEELLRKAGLSPEEIYLAMELVV
B15: il2ra_site2_2erj_normal_mot_HHH_b1_04373_af2_000000118_0001_18_33_H_._HHH_b1_02368_af2_0001_0000200015_0000001_0 (protein)
chain: SSSSDEELREEVEELLERAREAYEEGDLELVYELAVEAAHFAARNQDEELLELILEVVERLSSSS
B16: il2ra_site1_1z92_normal_mot_HHH_b1_03515_000000289_0001_1_19_H_._HHH_b2_07175_0001_0000100001_0000001_0 (protein)
chain: SSSSDRLERAAEIIVRVAVEANGLSEEQEKELEELARELVERGLDPLEIIKLLDRLAAELSSSSS
B17: il2ra_site2_2erj_sap_28_mot_HHH_b1_06697_000000025_0001_41_54_H_._HHH_b1_07674_0001_0001200015_0000001_1_0001 (protein)
chain: SSSSSDVKEAYEEIAELLARAAHIKDPEEVRKLLEEAERLAEENNDPFARKYVEFARRDFSSSSS
B18: il2ra_site1_1z92_normal_mot_HHH_b2_01902_af2_000000252_0001_25_40_H_._HHH_b1_06549_af2_0001_0000100014_0000001_0_af2pred_dldesign_0_af2pred (protein)
chain: SSSSSPLERAARQYVDAIKEIAGLSDEQYAELLAEAERLAAAGVPVRDIAKALDKRAAELLSSSS
B19: il2ra_site2_3nfp_normal_mot_HHH_b2_00429_000000100_0001_21_37_H_._HHH_b1_08311_0001_0000300035_0000001_0 (protein)
chain: SSSSDEEVERLIEEAEELLRNGNPEEAKRVISRATDLAYEAGDHRLFALLVDLVAVVAHLLSSSS
B20: il2ra_site2_3nfp_normal_mot_HHH_b2_04451_000000238_0001_21_37_H_._HHH_b2_06904_0001_0000300014_0000001_0 (protein)
chain: SSSSSSDEEEIEELLELVEKIDDQLERLQVLLEASKLAAELGDEELAREVLRLFAEIQSSSSSSS
B21: il2ra_site1_3nfp_normal_mot_0eddeacbb14b769e73e254714f31e2f9_0001_af2_000000052_0001_37_51_H_._HHH_b1_00975_af2_0002_0000100004_0000001_0 (protein)
chain: SSSSSDEEELRERVEELLEEAKHVSEEEASRLIEEAYRLVQENGNQELADLIYRVMREMISSSSS
B22: il2ra_site2_3nfp_sap_4_mot_HHH_b2_00168_000000180_0001_1_21_H_._HHH_b2_05578_af2_0001_0000500013_0000001_0_0001 (protein)
chain: SSSSDDVEEYLRAALALAREAIKQGDEELAEKILEMIRKAAEDAKDEEALEEAEELLKLVGSSSS
B23: il2ra_site2_3nfp_normal_mot_HHH_b2_06150_000000217_0001_39_53_H_._HHH_b1_03322_0001_0000100005_0000001_0 (protein)
chain: SSSSDIEERIEELLEEAKELIENGDPERAQEVLQEATHLAYEIRNSELFMRVAELLYLLRSSSSS
B24: il2ra_site1_3nfp_sap_8_mot_HHH_b1_04221_000000040_0001_40_56_H_._16d56542c9725820401ab7c11c235cbe_0001_0001_0000300014_0000001_0_0001 (protein)
chain: SSSSNEAAREATELMREIRRLLKEGNPEEARKLLEELEELAERNNDPVLKWLVRQFEESINSSSS

The binders below were run against il2ra, P01589 (assay: yeast display titration).
il2ra, P01589, sequence (P01589 whole entry): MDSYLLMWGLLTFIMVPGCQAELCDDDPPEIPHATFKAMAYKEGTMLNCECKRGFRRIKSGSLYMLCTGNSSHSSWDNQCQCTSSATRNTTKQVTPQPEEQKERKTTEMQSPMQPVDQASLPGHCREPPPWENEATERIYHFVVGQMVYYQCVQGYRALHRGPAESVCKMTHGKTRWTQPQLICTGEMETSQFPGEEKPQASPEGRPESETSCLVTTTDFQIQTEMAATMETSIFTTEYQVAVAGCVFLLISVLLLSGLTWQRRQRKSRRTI

| Binder | apparent Kd |
| --- | --- |
| B1 | no binding seen |
| B2 | no binding seen |
| B3 | no binding seen |
| B4 | no binding seen |
| B5 | no binding seen |
| B6 | no binding seen |
| B7 | no binding seen |
| B8 | no binding seen |
| B9 | no binding seen |
| B10 | no binding seen |
| B11 | no binding seen |
| B12 | no binding seen |
| B13 | no binding seen |
| B14 | no binding seen |
| B15 | no binding seen |
| B16 | no binding seen |
| B17 | no binding seen |
| B18 | no binding seen |
| B19 | no binding seen |
| B20 | no binding seen |
| B21 | no binding seen |
| B22 | no binding seen |
| B23 | no binding seen |
| B24 | no binding seen |
